# Experimental data from PubChem BioAssay AID1159580 (chemical genetic matrix, 2015).
# Where “and” joins values, the source holds several entries; their conditions need not be identical. Equal entries are not always repeated. Hit rate of the full screen: of about 5,500 compounds, about 2,000 (36%) were called active. Roughly 18% stayed inconclusive and do not appear here. The list shows a part of the results. Unmarked numbers belong to inactive results. Rule as the data show it: active = normalized growth mostly below about 0.91 (no sharp cut-off); inconclusive = no clear call, values can overlap the other calls; inactive = mostly above about 0.92.
# Assay: chemical genetic growth profiling, strain panel (AID 1159580);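 also: tested at 20 µM; growth read once vehicle control cultures reached saturation at 30 °C; 1 = growth at the plate median or of vehicle wells; lower values mean less growth of the strain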
# Conditions: S. cerevisiae deletion strains, growth OD
compound,measurement,setting,value
CN(C)C(=S)SSC(=S)N(C)C,normalized growth,"locus YAL013W, strain DEP1, stronger effect = lower value",0.0581 (active)
same,normalized growth,"locus YAL021C, strain ccr4, stronger effect = lower value",0.0666 (active)
same,normalized growth,"locus YAL026C, strain drs2, stronger effect = lower value",0.0601 (active)
same,normalized growth,"locus YAL030W, strain snc1, stronger effect = lower value",0.0553 (active)
same,normalized growth,"locus YBL061C, strain skt5, stronger effect = lower value",0.0618 (active)
same,normalized growth,"locus YBR009C, strain hhf1, stronger effect = lower value",0.0687 (active)
same,normalized growth,"locus YBR021W, strain FUR4, stronger effect = lower value",0.0817 (active)
same,normalized growth,"locus YBR023C, strain chs3, stronger effect = lower value",0.061 (active)
same,normalized growth,"locus YBR171W, strain sec66, stronger effect = lower value",0.074 (active)
same,normalized growth,"locus YBR229C, strain ROT2, stronger effect = lower value",0.048 (active)
same,normalized growth,"locus YBR231C, strain swc5, stronger effect = lower value",0.0647 (active)
same,normalized growth,"locus YBR279W, strain paf1, stronger effect = lower value",0.0589 (active)
same,normalized growth,"locus YCL011C, strain gbp2, stronger effect = lower value",0.0557 (active)
same,normalized growth,"locus YCL016C, strain dcc1, stronger effect = lower value",0.0628 (active)
same,normalized growth,"locus YCL029C, strain bik1, stronger effect = lower value",0.0606 (active)
same,normalized growth,"locus YCL061C, strain MRC1, stronger effect = lower value",0.0642 (active)
same,normalized growth,"locus YCL069W, strain vba3, stronger effect = lower value",0.0641 (active)
same,normalized growth,"locus YCR088W, strain abp1, stronger effect = lower value",0.0578 (active)
same,normalized growth,"locus YDL005C, strain med2, stronger effect = lower value",0.0735 (active)
same,normalized growth,"locus YDL035C, strain GPR1, stronger effect = lower value",0.0496 (active)
same,normalized growth,"locus YDL040C, strain nat1, stronger effect = lower value",0.0566 (active)
same,normalized growth,"locus YDL074C, strain BRE1, stronger effect = lower value",0.08 (active)
same,normalized growth,"locus YDL101C, strain DUN1, stronger effect = lower value",0.0541 (active)
same,normalized growth,"locus YDL134C, strain PPH21, stronger effect = lower value",0.048 (active)
same,normalized growth,"locus YDL185W, strain tfp1, stronger effect = lower value",0.967
same,normalized growth,"locus YDL192W, strain arf1, stronger effect = lower value",0.0606 (active)
same,normalized growth,"locus YDR001C, strain nth1, stronger effect = lower value",0.0555 (active)
same,normalized growth,"locus YDR069C, strain doa4, stronger effect = lower value",0.0622 (active)
same,normalized growth,"locus YDR101C, strain arx1, stronger effect = lower value",0.0568 (active)
same,normalized growth,"locus YDR137W, strain rgp1, stronger effect = lower value",0.0857 (active)
same,normalized growth,"locus YDR150W, strain NUM1, stronger effect = lower value",0.0561 (active)
same,normalized growth,"locus YDR159W, strain sac3, stronger effect = lower value",0.0951 (active)
same,normalized growth,"locus YDR162C, strain NBP2, stronger effect = lower value",0.0528 (active)
same,normalized growth,"locus YDR195W, strain ref2",0.147 (active)
same,normalized growth,"locus YDR297W, strain sur2, stronger effect = lower value",0.0586 (active)
same,normalized growth,"locus YDR318W, strain mcm21, stronger effect = lower value",0.0615 (active)
same,normalized growth,"locus YDR334W, strain swr1, stronger effect = lower value",0.0607 (active)
same,normalized growth,"locus YDR335W, strain msn5, stronger effect = lower value",0.0573 (active)
same,normalized growth,"locus YDR388W, stronger effect = lower value",0.0573 (active)
same,normalized growth,"locus YDR392W, strain spt3, stronger effect = lower value",0.0953 (active)
same,normalized growth,"locus YDR502C, strain sam2, stronger effect = lower value",0.0603 (active)
same,normalized growth,"locus YEL003W, strain gim4, stronger effect = lower value",0.0529 (active)
same,normalized growth,"locus YEL037C, strain rad23, stronger effect = lower value",0.0561 (active)
same,normalized growth,"locus YEL061C, strain CIN8 (second series), stronger effect = lower value",0.06 (active)
same,normalized growth,"locus YEL061C, strain CIN8, stronger effect = lower value",0.0482 (active)
same,normalized growth,"locus YER015W, strain faa2, stronger effect = lower value",0.0644 (active)
same,normalized growth,"locus YER016W, strain bim1, stronger effect = lower value",0.0587 (active)
same,normalized growth,"locus YER110C, stronger effect = lower value",0.0744 (active)
same,normalized growth,"locus YER111C, strain swi4, stronger effect = lower value",0.0843 (active)
same,normalized growth,"locus YER155C, strain BEM2 (second series), stronger effect = lower value",0.0839 (active)
same,normalized growth,"locus YER155C, strain BEM2, stronger effect = lower value",0.0634 (active)
same,normalized growth,"locus YER167W, strain BCK2, stronger effect = lower value",0.0494 (active)
same,normalized growth,"locus YFR010W, strain ubp6, stronger effect = lower value",0.067 (active)
same,normalized growth,"locus YGL078C, strain dbp3, stronger effect = lower value",0.0559 (active)
same,normalized growth,"locus YGL086W, strain mad1, stronger effect = lower value",0.0545 (active)
same,normalized growth,"locus YGL167C, strain pmr1, stronger effect = lower value",0.0722 (active)
same,normalized growth,"locus YGL173C, strain kem1, stronger effect = lower value",0.0644 (active)
same,normalized growth,"locus YGL227W, strain vid30, stronger effect = lower value",0.0589 (active)
same,normalized growth,"locus YGL240W, strain doc1, stronger effect = lower value",0.0761 (active)
same,normalized growth,"locus YGL248W, strain PDE1, stronger effect = lower value",0.0464 (active)
same,normalized growth,"locus YGL253W, strain hxk2, stronger effect = lower value",0.0521 (active)
same,normalized growth,"locus YGR078C, strain PAC10, stronger effect = lower value",0.0501 (active)
same,normalized growth,"locus YGR135W, strain pre9, stronger effect = lower value",0.0684 (active)
same,normalized growth,"locus YGR229C, strain SMI1, stronger effect = lower value",0.0575 (active)
same,normalized growth,"locus YGR252W, strain gcn5, stronger effect = lower value",0.158 (active)
same,normalized growth,"locus YHR013C, strain ard1, stronger effect = lower value",0.107 (active)
same,normalized growth,"locus YHR027C, strain rpn1, stronger effect = lower value",0.0609 (active)
same,normalized growth,"locus YHR030C, strain SLT2, stronger effect = lower value",0.0503 (active) and 0.115 (active)
same,normalized growth,"locus YHR079C, strain IRE1 (second series), stronger effect = lower value",0.0559 (active)
same,normalized growth,"locus YHR079C, strain IRE1, stronger effect = lower value",0.109 (active)
same,normalized growth,"locus YHR094C, strain hxt1, stronger effect = lower value",0.0581 (active)
same,normalized growth,"locus YHR129C, strain ARP1, stronger effect = lower value",0.0536 (active)
same,normalized growth,"locus YHR142W, strain chs7, stronger effect = lower value",0.0711 (active)
same,normalized growth,"locus YHR200W, strain rpn10, stronger effect = lower value",0.0592 (active)
same,normalized growth,"locus YIL066C, strain RNR3, stronger effect = lower value",0.0523 (active)
same,normalized growth,"locus YIL073C, strain SPO22, stronger effect = lower value",0.0945 (active)
same,normalized growth,"locus YIL125W, strain kgd1, stronger effect = lower value",0.0556 (active)
same,normalized growth,"locus YIR030C, strain dcg1, stronger effect = lower value",0.0579 (active)
same,normalized growth,"locus YJL092W, strain hpr5, stronger effect = lower value",0.0561 (active)
same,normalized growth,"locus YJL095W, strain BCK1 (second series), stronger effect = lower value",0.057 (active)
same,normalized growth,"locus YJL095W, strain BCK1, stronger effect = lower value",0.049 (active) and 0.102 (active)
same,normalized growth,"locus YJL115W, strain asf1, stronger effect = lower value",0.0685 (active)
same,normalized growth,"locus YJL129C, strain trk1, stronger effect = lower value",0.0884 (active)
same,normalized growth,"locus YJL134W, strain LCB3, stronger effect = lower value",0.0489 (active)
same,normalized growth,"locus YJL154C, strain vps35, stronger effect = lower value",0.0623 (active)
same,normalized growth,"locus YJL164C, strain tpk1, stronger effect = lower value",0.0632 (active)
same,normalized growth,"locus YJL166W, strain qcr8, stronger effect = lower value",0.0627 (active)
same,normalized growth,"locus YJL168C, strain set2, stronger effect = lower value",0.0598 (active)
same,normalized growth,"locus YJL187C, strain SWE1 (second series), stronger effect = lower value",0.0476 (active)
same,normalized growth,"locus YJL187C, strain SWE1, stronger effect = lower value",0.0566 (active)
same,normalized growth,"locus YJR043C, strain POL32, stronger effect = lower value",0.0614 (active)
same,normalized growth,"locus YJR066W, strain TOR1, stronger effect = lower value",0.00175 (active)
